Measured values: paper PMC4242493, “Sequence specificity incompletely defines the genome-wide occupancy of Myc”
In all, about 33,000 sequences were measured (“normalized occupancy”: median about 0.075, highest 2% from about 0.095 on). This excerpt belongs to a sample that is enriched for the highest values.

Molecular target: MaxL homodimer (Homo sapiens, UniProt P61244 1-160)
Experiment: universal protein-binding microarray (PBM); PBS-based mixture, 10 nM His-tagged protein dimer, 2% milk, 200 ng/uL BSA, 50 ng/uL salmon testes DNA, 0.02% TX-100; detection with Alexa 488 anti-His antibody;; high values mean tight binding
Details: protein: recombinant; tags: C-terminal His-tag (pET21a); chain copies: 2; dsDNA, one strand shown
How it was run: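 Arrays of the 'all 10-mer' universal design (Agilent 4 x 44 K) were exposed to 10 nM His-tagged protein dimer, stained with 10 ng/μL fluorophore-conjugated anti-His antibody and read on a GenePix 4400A to give a fluorescence intensity for each 8-mer. Binding occupancy is each intensity divided by the highest-ranked intensity.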

MaxL homodimer, sequence (P61244 whole entry): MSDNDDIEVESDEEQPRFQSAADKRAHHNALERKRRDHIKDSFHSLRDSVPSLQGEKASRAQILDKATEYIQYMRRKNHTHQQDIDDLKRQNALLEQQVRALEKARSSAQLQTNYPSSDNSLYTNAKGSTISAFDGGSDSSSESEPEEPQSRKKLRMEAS

Sequence | binding signal [normalized occupancy]
CTCCCTCC | 0.0789
CATCCCAG | 0.0743
CACGTACC | 0.0843
ACATGTTC | 0.0965
AGTGTTAA | 0.0742
GCATGCCA | 0.108
AACGCATC | 0.0731
AGTCGCAA | 0.0744
CATGCGAG | 0.0975
GGCGTGGA | 0.0968
AACACGAA | 0.0741
AAACATGC | 0.0937
CGATGATA | 0.0772
GTACAAGA | 0.0806
AGCGCATA | 0.0757
ACCGCGTG | 0.182
GCACACGA | 0.0896
AGATAGGC | 0.078
CCCAGTTA | 0.0735
AACGTTGC | 0.0766
CAATTCTA | 0.0752
ACCACGGT | 0.0803
GTATGCCA | 0.0806
ACATAAGA | 0.0789

Sequence | binding signal [normalized occupancy]
CTATGCGC | 0.075
AAAACGTG | 0.122
AACAAGCC | 0.0718
AAACAACG | 0.079
AGTCACAC | 0.0886
ACTTGACG | 0.0741
GACATGTC | 0.0872
ACTTGGGG | 0.0791
ACGCGCGG | 0.0929
ACGCGTCG | 0.0769
GCATGACA | 0.088
ACCCACTA | 0.085
AACATCAC | 0.0837
AACGTATA | 0.0869
CCATGGCC | 0.0766
CCAATTCG | 0.0738
CATGCTCG | 0.106
AACTCCAG | 0.0726
AACGTGTA | 0.11
GACGTGGC | 0.0846
CAACATGA | 0.0936
GGTAACTA | 0.077
ATACGAGG | 0.084
CATGCACC | 0.0986

Sequence | binding signal [normalized occupancy]
ATGAAGCA | 0.082
AGCGTCGC | 0.0721
ATGTGTGA | 0.102
ACCATCCT | 0.0757
GGATGCGA | 0.0783
CACGTTAA | 0.0921
GCCAACCC | 0.08
AAACATCC | 0.0762
ACATGTGG | 0.209
CAATTATG | 0.0802
CTACTAGA | 0.0787
CAAACAGG | 0.0747
AGAGTCGC | 0.0764
AGCCACGC | 0.109
AGCGTGTA | 0.0952
ATGATTGG | 0.0808
GGGTGTTA | 0.0779
CTAGAAGA | 0.0731
CTGCATGA | 0.083
ATAACGTC | 0.0773
ACAATGTA | 0.085
CCACGTTA | 0.105
GCACACAC | 0.0907
CGCTCTAA | 0.0739

Sequence | binding signal [normalized occupancy]
ACATCCTA | 0.0822
CATGGTCG | 0.0925
ACACGTAC | 0.0858
AACAAATT | 0.0736
ACAGGGAG | 0.0726
CAATAACA | 0.0785
TAAGAGTA | 0.0797
GCGAGCAA | 0.0723
CCGTGCAG | 0.0778
ACGCCTGG | 0.0735
AACATGTG | 0.184
ACTTAAAT | 0.0746
CACGACAC | 0.0789
CAACCTAA | 0.0744
AAACACAG | 0.0769
AATCATGA | 0.0851
GCCCACGC | 0.0978
ATATCTCC | 0.0807
GCGAACTA | 0.0739
ATGACGCG | 0.0781
ATAACATA | 0.0882
CTACTGTC | 0.0719
